Bioassay records as filed in PubChem BioAssay.
LDHA inh – inhibitors of human lactate dehydrogenase A | activity change, % (values are at about 110 or 230 µM) | purified LDHA, NADH/diaphorase-resazurin fluorescence; active compounds read low | 0.15% of 480,000 active | AID 1347041 | P00338; in the data active means activity change below about -30%; inconclusive means mostly about -25% to -30%;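 further: plate controls were DMSO wells for no effect and wells without enzyme for full effect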
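Human LDH5 (2 nM) was incubated with 0.06 mM NADH and 0.2 mM pyruvate for 5 min at room temperature in Tris pH 7.4. Remaining NADH was coupled through diaphorase/resazurin, and resorufin fluorescence was read at 0 and 20 min.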
PINK1 expr mod – PINK1 expression modulation; 0.2% of 410,000 active; Potency, µM (doses to about 76.6 µM), without a hit: top-dose activation (PINK1 increase), hits mostly activators; PINK1 immunofluorescence, high-content cytometry, 24 h; active means well fitted activation curve with a large enough effect; inconclusive means small, poorly fitted or top-dose-only effect; cell line not stated here; further: potency means the concentration at half of the fitted maximal effect; % of control where 0% means no effect; nearly all actives have a fitted effect of over 65% in size
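Cells are seeded, rested 12 hours, then given compound at five concentrations or DMSO for 24 hours. After fixation, blocking and antibody staining, PINK1 amount and mitochondrial localization are scored; CCCP serves as control.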
Vif-A3F inh – Vif-A3F binding inhibition. 0.2% of 390,000 active. HeLa A3F-eYFP + Vif (tagged APOBEC3F with the HIV-1 protein that degrades it), YFP fluorescence increase. Potency, µM (highest dose often 46.1 µM), without a hit: at the top dose activity, negative = active; further: potency means the concentration at half of the fitted maximal effect; % of control where 0% means no effect; nearly all actives have a fitted effect of over 65% in size
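HeLa cells stably expressing Vif plus C-terminally eYFP-tagged A3F were seeded, incubated overnight at 37 deg C, dosed with compound, incubated overnight again at 37 deg C. Yellow fluorescence (Ex 488/Em 500-530) reported blocked Vif-mediated A3F-eYFP degradation.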
PTHR1 ag – agonists of human PTHR1 parathyroid hormone receptor; Q03431; 0.075% of 410,000 active; HEK293 GP2 PTHR1 cells, GloSensor cAMP luminescence, 1 h; Potency, µM (highest dose often 115 µM), inactives show at the top dose activation, actives largely listed as activators; further: potency means the concentration at half of the fitted maximal effect; nearly all actives have a fitted effect of over 55% in size
Target sequence (Q03431 whole entry, looked up): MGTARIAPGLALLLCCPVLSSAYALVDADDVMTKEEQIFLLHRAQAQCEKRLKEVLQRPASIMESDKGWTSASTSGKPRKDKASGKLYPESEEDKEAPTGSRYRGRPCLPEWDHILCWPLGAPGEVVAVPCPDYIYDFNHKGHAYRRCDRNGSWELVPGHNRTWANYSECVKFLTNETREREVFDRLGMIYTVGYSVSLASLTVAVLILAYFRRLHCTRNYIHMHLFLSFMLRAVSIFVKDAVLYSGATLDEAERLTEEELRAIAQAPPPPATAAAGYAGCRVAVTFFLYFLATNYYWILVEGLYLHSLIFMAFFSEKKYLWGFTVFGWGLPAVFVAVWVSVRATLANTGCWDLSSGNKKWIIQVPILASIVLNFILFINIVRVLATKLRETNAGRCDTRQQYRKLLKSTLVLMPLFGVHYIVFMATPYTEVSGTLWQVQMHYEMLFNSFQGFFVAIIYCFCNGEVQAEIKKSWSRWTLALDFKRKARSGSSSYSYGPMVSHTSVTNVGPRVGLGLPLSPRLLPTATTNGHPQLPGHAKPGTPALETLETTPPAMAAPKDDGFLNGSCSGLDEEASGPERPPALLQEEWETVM
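HEK-293-derived GP2 cells expressing PTHR1 and a GloSensor cAMP reporter, 3,000/well, plated overnight, given luciferin plus IBMX (each 0.5 mM as added) for 1 h at 37 °C, then compound for 1 h at 37 °C. Luminescence was read after 15 min at room temperature.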
mIDH1 inhibitor – inhibitors of human mutant IDH1 R132H; IDH1-R132H enzyme, NADPH consumption, diaphorase/resazurin fluorescence; Potency, µM (doses to about 76.6 µM), for the others: at the highest dose activity change, negative = inhibition, usual class: inhibitors; AID 602179; 0.093% of 390,000 active; O75874; further: potency means the concentration at half of the fitted maximal effect; on the % scale 0 is the no-effect control and ±100 the full control effect; nearly all actives have a fitted effect of over 65% in size
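IDH1-R132H (0.5 ug/mL dispensed) in pH 7.5 Tris buffer was preincubated 30 min with compound, then given a substrate mix of 0.016 mM NADPH and 2 mM alpha-KG for 80 min at room temperature; remaining NADPH was read by diaphorase/resazurin fluorescence.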
Vif-A3G inh – blocks the Vif interaction with human APOBEC3G; Q9HC16; HeLa A3G-eYFP + Vif (tagged APOBEC3G with the HIV-1 protein that degrades it), YFP fluorescence, overnight; Potency, µM (titrated, usually from 46.1 µM), inactives show at the top dose activity, negative = active, hits mostly inhibitors; 0.076% of 410,000 active; AID 602310; further: potency means the concentration at half of the fitted maximal effect; on the % scale 0 is the no-effect control and ±100 the full control effect; nearly all actives have a fitted effect of over 60% in size
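HeLa cells stably expressing Vif and C-terminally eYFP-tagged A3G, seeded overnight at 37 deg C, then exposed to compound by pintool overnight at 37 deg C. Rise in yellow fluorescence (Ex 488/Em 500-530, Acumen) marks blocked Vif-driven A3G degradation.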
Starred values were filed as active, the others as inactive; i = inactive; ? = inconclusive; . = no result given; ! = not active in a repeat; [ ] = dose if it differs, or a comment. Compounds with a hit are over-represented: about 0.59% of the library has one in this group of screens. Unless noted, the call rests on the fitted dose curve; in most records, active means well fitted curve in the direction sought with a large enough effect; inconclusive means small, poorly fitted or top-dose-only effect, or another doubt; inactive means no such curve, though single readings can be large; an effect the other way counts as inactive or inconclusive.

SMILES	LDHA inh	PINK1 expr mod	Vif-A3F inh	PTHR1 ag	mIDH1 inhibitor	Vif-A3G inh
C/C(=N\NC(=O)C(C)n1nc(C)c([N+](=O)[O-])c1C)c1ccccc1O (stereo not drawn)	-4.7	-0.9%	5.62µM*	-18.1%	3.1%	-1.5%
Cc1ccc(CNc2nc(-c3cccs3)nn2C(=O)CC(C)C)o1	-20.5	.	.	.	.	.
C/C(=N\NC(=O)c1cccs1)c1ccc(-c2ccccc2)cc1	10.5	.	.	.	.	.
FC(F)(F)Oc1ccc(NC(=S)Nc2ccc(OC(F)(F)F)cc2)cc1	-3.2	15.8µM*	2.7%	-34.1%	0.0%	3.9%
Cc1ccc(SC2=C(Sc3ccc(C)cc3)C(=O)c3ccccc3C2=O)cc1	41.7	?	8.91µM*	i	15.9%	-9.8%
Cc1ccc2c(c1)NC(=O)CC(c1ccccc1)=N2	0.8	-0.8%	-1.8%	-23.2%[57.5 µM]	4.6%	0.2%
COCC(=O)Nc1sc2c(c1C(=O)OC)CCCC2	-1.5	-1.6%	-3.0%	-2.5%[57.5 µM]	5.1%	-6.6%
Cc1ccc2c(c1)C(O)(CC(=O)c1ccco1)C(=O)N2 (stereo not drawn)	-5.7	.	.	.	.	.
O=C(NCCCN1CCCCCC1)C1CCC1	9.1	.	.	.	.	.
Cn1c(=O)c(Nc2ccc(Cl)cc2)c2c3c(cccc31)C(=O)c1ccccc1-2	-3.7	17.9%	5.01µM*	i	1.8%	?
O=C(Nc1ccc(Oc2ccc(NC(=O)Nc3ccc([N+](=O)[O-])cc3)cc2)cc1)Nc1ccc([N+](=O)[O-])cc1	-3.9	28.2µM*	3.5%	-22.9%	-0.3%	6.5%
CCOC(=O)c1cc2cc(C(C)C)ccc2[nH]1	4.7	.	.	.	.	.
COCCN1C=C(C(=O)OC)C(c2ccc3c(c2)OCO3)C(C(=O)OC)=C1	3.8	.	-1.3%	i	-0.1%	-0.4%
Cc1cccc(C)c1NC(=S)NC(C)CCc1ccccc1 (stereo not drawn)	-1.8	0.3%	7.08µM*	i	2.4%	0.2%
Cc1ccccc1C(=O)Nc1c(NC2CCCC2)c2ccccc2oc1=O	-7.8	.	.	.	.	.
CCC(C)NC(=O)NC1CCN(c2nc3ccccc3n(CC)c2=O)CC1 (stereo not drawn)	-0.8	.	.	.	.	.
Clc1ccc(N2CCN(c3ncnc4nc[nH]c34)CC2)cc1Cl	-31.1*	.	.	.	.	.
COc1cc(OC)c(OC)cc1CN1CCN(Cc2ccc(SC)cc2)CC1	-30.4*	0.6%	-7.0%	-33.6%	4.6%	0.0%
CCN(CC)c1ccc(/C=N/N2CC(=O)NC2=S)cc1	-2.1	39.8µM*	?	-8.9%	9.0%	3.2%
O=C(NCc1ncc(-c2ccccc2)o1)c1cccc(F)c1	12.4	.	.	.	.	.
CSc1ccccc1C(=O)OCC(=O)NCc1cccs1	-4.1	.	.	.	.	.
O=C(NCCC1=CCCCC1)C(=O)NCC(c1ccco1)N1CCN(c2ccccc2)CC1 (stereo not drawn)	0.0	12.6µM*	3.4%	-11.9%	4.5%	-0.6%
COC(=O)c1sccc1NC(=O)c1ccc2c(c1)OCO2	-1.4	6.2%[38.3 µM]	0.7%	i	0.8%	1.6%
Cc1noc(C)c1CSc1nc2ccccc2c(=O)n1-c1ccccc1	-4.7	16.5%	-1.0%	-24.4%	4.3%	3.55µM*
CN(C)CCOc1ccccc1-c1ccccc1	?	-0.7%	-9.7%	i	7.5%	-7.0%
SMILES	LDHA inh	PINK1 expr mod	Vif-A3F inh	PTHR1 ag	mIDH1 inhibitor	Vif-A3G inh
COc1ccccc1NC(=O)C(C)OC(=O)CSCC(=O)Nc1ccc(C)cc1C (stereo not drawn)	-5.0	-0.5%	-18.8%	-6.9%	5.5%	-0.9%
O=[N+]([O-])c1ccc(C=CC=Cc2ccccc2)cc1	-5.7	31.6µM*	-12.6%	i	-0.3%	-6.9%
COc1ccc(CN2CCC(N3CC(C)OC(C)C3)CC2)c(OC)c1 (stereo not drawn)	-32.0*	-1.6%	8.1%	-9.2%	-6.1%	1.7%
Cc1ccc(C2C3=C(CC(C)(C)CC3=O)Nc3nc(N)[nH]c(=O)c32)cc1 (stereo not drawn)	-8.4	.	.	.	.	.
Cc1ccc(NC(=O)C(C)Sc2nnc(-c3cccnc3)n2-c2ccccc2)cc1 (stereo not drawn)	3.0	4.3%[38.3 µM]	-0.9%	-10.4%	3.8%	-7.2%
Cc1[nH]c2ccccc2c1/C=C/c1ccc2ccccc2n1	.	.	.	.	.	11.2µM*
CNc1cc([N+](=O)[O-])ccc1N/C=C/C(=O)c1ccc2c(c1)OCO2	3.9	14.1µM*	?	i	2.7%	1.8%
Cc1ccc2nc3c(nc2c1C)CCCC3	-3.3	1.1%	10.4%	i	0.1%	-0.2%
CCCNc1c(NS(=O)(=O)c2ccc(OCC)cc2)c(=O)oc2ccccc12	-3.3	.	.	.	.	.
Cn1cc(/C=C2\SC(=O)N(c3ccccc3)C2=O)c2ccccc21	-6.6	?	7.94µM*	i	9.0%	-18.9%
CCOC(=O)c1cc(-c2ccccc2)sc1NC(=O)C(C)(C)C	0.3	12.3%	-2.4%	-3.5%[57.5 µM]	-0.2%	-0.3%
COc1ccc(-c2cc(CCCC(=O)NCCc3ccc(OC)cc3OC)no2)cc1	-0.7	11.2µM*	-3.4%	i	0.2%	-4.9%
COc1ccc2nc3ccccc3nc2c1NC(=O)c1ccc(Cl)cc1Cl	-0.7	3.8%	?	-7.6%	2.4%	3.98µM*
COc1cc(=O)n(-c2ccc(F)cc2)nc1C(=O)Nc1ccc(Br)cc1C	6.7	.	.	.	.	.
CC(=O)C1=C(C)NC(SCC(=O)c2ccc(Cl)cc2Cl)=C(C#N)C1c1ccco1 (stereo not drawn)	9.4	-6.9%[38.3 µM]	-16.2%	i	-7.1%	0.8%
CN(Cc1ccccc1)c1nc2c(c(=O)n(C)c(=O)n2C)n1Cc1c(Cl)cccc1Cl	9.0	.	.	.	.	.
Cc1cc(N2C(=O)C(O)=C(C(=O)c3cc4ccccc4o3)C2c2ccc(OC(C)C)cc2)no1 (stereo not drawn)	-6.0	28.2µM*	2.5%	-5.2%	-6.3%	3.6%
CC(OC(=O)c1cc2ccccc2[nH]1)C(=O)N(C(C)C)C(C)C (stereo not drawn)	0.6	.	.	.	.	.
COc1ccc(C(=O)c2sc(Nc3cccc(Cl)c3)nc2N)cc1OC	-0.7	.	.	.	.	.
CCCn1c(=O)c(C(=O)N/N=C/c2ccc(F)cc2)c(O)c2ccccc21	-4.1	0.2%	8.9%	i	-20.8%	3.3%
c1ccc2[nH]c(NN=C3CCCCCC3)nc2c1	-12.0	1.6%	22.4µM*	-12.8%	1.6%	0.5%
O=C(OCc1cn([C@@H]2CN(C(=O)C3CCCCC3)[C@@H](c3ccc(Cl)cc3)C[C@H]2O)nn1)c1ccccc1	-35.3*	2.9%	-1.8%	-15.0%	-12.8%	3.5%
O=C(CCc1ccsc1)N(Cc1ccco1)C1CC1	9.1	.	.	.	.	.
Cc1cccc(C(=O)NCCCN(C)CC(F)(F)F)n1	-30.7*	.	.	.	.	.
